# Measured values: PubChem BioAssay (NCATS)
# Records with an inconclusive call do not appear. A call without a number means that no potency is given here. Active and inactive are the calls of the source. Calls follow the shape of the dose curve; as a rule, active = well fitted curve in the direction sought with a large enough effect; inconclusive = small, poorly fitted or top-dose-only effect, or another doubt; inactive = no such curve, though single readings can be large; an effect the other way counts as inactive or inconclusive.
# Experiments:
# [1] = test system: Zika virus NS2B-NS3 protease; experiment: Primary screen GU AMC qHTS for Zika virus inhibitors (AID 1347154); also: nearly all actives have a fitted effect of over 70% in size
# In short: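 Unlinked Zika NS2B hydrophilic domain/NS3 protease domain noncovalent complex (25 nM final) in 10 mM Tris-HCl pH 8.0, 0.01% Tween 20, with AMC peptide substrate. Fluorescence (ex 340, em 450 nm) change over 15 min, room temperature; percent inhibition fitted to 4-parameter Hill equation.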
# [2] = Counterscreen qHTS for small molecule stabilizers of the endoplasmic reticulum resident proteome: GLuc-NoTag assay (AID 1508627);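 also: SH-SY5Y cells given compound then 100 nM thapsigargin to empty ER calcium; series mostly up to about 76 µM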
# In short: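 SH-SY5Y cells stably expressing constitutively secreted GLuc (no SERCaMP tag) were pre-incubated 5 h, treated with compound for 19 h, then 100 nM thapsigargin for 4 h at 37C; medium GLuc read by coelenterazine luminescence.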
smiles,measurement,setting,value
COc1ccc(NC(=O)c2cc(OCCCN(C)C)nn2Cc2ccccc2)cc1,Potency,[1],inactive
same,Potency,[2],inactive
